Assay outcomes as filed in PubChem.
HT1080-NT tox = kills 2HG-producing HT-1080-NT fibrosarcoma cells. HT-1080-NT fibrosarcoma viability, CellTiter-Glo ATP luminescence, 48 h. 360,000 compounds, 1.6% hits. Potency, µM (top dose mostly 46.1 µM), for inactives: at the highest dose activity, negative = less viability, usual class: cytotoxic;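 further: NT is the 2HG producing partner of a matched IDH1 knockdown line; potency means the concentration at half of the fitted maximal effect; 0% = DMSO-treated cells and -100% = media-only wells without cells; nearly all actives have a fitted effect of over 55% in size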
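Fibrosarcoma NT cells, 750 per well in 5% FBS RPMI, were exposed to compound for 48 hours. Viability: CellTiter-Glo luminescence.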
TDP1 cell noCPT = qHTS for Inhibitors of human tyrosyl-DNA phosphodiesterase 1 (TDP1): qHTS in cells in absence of CPT | DT40 Tdp1-/- hTDP1 cells, no CPT, ATP luminescence, 48 h | Potency, µM (series often up to 46.2 µM), for the others: at the top dose activity change, negative = growth inhibition, hits mostly inhibitors | 420,000 compounds, 15% hits; further: potency means the concentration at half of the fitted maximal effect; nearly all actives have a fitted effect of over 55% in size
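Compound effects on proliferation are scored in DT40 Tdp1-/-;hTDP1 cells in the absence of CPT. ATP levels (CellTiter-Glo luminescence) are recorded after a ≥48 hr, 37 °C incubation.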
IL-1B inflam inh = blocks inflammasome-driven IL-1 beta release; THP-1 LPS/ATP IL-1B secretion, AlphaLISA, 16 h; active compounds read low; activity change, % at 57.5 µM; 360,000 compounds, 4.7% hits; AID 743279; in the data active means activity change below about -50%; inconclusive means mostly about -30% to -49%
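THP-1 cells pretreated 1 hr with compounds (up to 57.5 uM final), then stimulated with LPS (250 ng/mL final) plus ATP (1.25 mM final); secreted IL-1B measured by AlphaLISA after 16 hr, decreased signal indicating inhibition.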
TDP1 cell CPT = DT40-hTDP1 cell growth loss with CPT; chicken DT40 Tdp1-/-;hTDP1 cells + 20 nM CPT, ATP luminescence, 48 h; Potency, µM (top dose mostly 46.2 µM), for inactives: at the highest dose activity change, negative = growth inhibition, usual class: inhibitors; 420,000 compounds, 12% hits; AID 686979; further: potency means the concentration at half of the fitted maximal effect; nearly all actives have a fitted effect of over 55% in size
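Cell growth measured by CellTiter-Glo luminescence after a minimum 48 h, 37 C compound exposure with 20 nM CPT in Tdp1-knockout DT40 cells stably expressing hTDP1, seeded 400/well; qHTS titration format.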
HT1080 IDH1KD tx = HT-1080 IDH1 knockdown cell toxicity (counter line); 360,000 compounds, 2% hits; HT-1080 IDH1 knockdown viability, ATP luminescence, 48 h; Potency, µM (titrated, usually from 46.1 µM), without a hit: top-dose activity, negative = toxicity, actives largely listed as cytotoxic;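 further: potency means the concentration at half of the fitted maximal effect; 0% = DMSO wells and -100% = cell-free medium wells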
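Using the IDH1-knockdown HT-1080 line run in the same batch and compound series as the NT line, viability after 48 h at 37 °C was determined by CellTiter-Glo luminescence and expressed as % activity.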
ELG1 repair inh = ELG1-dependent DNA repair inhibition | HEK293T ELG1-luciferase reporter, luminescence, 16 h; DNA damage induced by 5-fluorouridine | Potency, µM (highest dose often 46.1 µM), inactives show at the highest dose activity change, negative = inhibition, most hits filed as inhibitors | 330,000 compounds, 2.3% hits; further: potency means the concentration at half of the fitted maximal effect; nearly all actives have a fitted effect of over 55% in size
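Reporter activity after DNA damage by 5-fluorouridine is monitored. Compound-treated cells incubate 16 hr at 37 °C, then ONE-Glo is added for 30 min before luminescence reading.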
The depositor's hits bear a star; ? = inconclusive; · = no result given; ! = not confirmed by another sample. A selection: hits, their analogues and other compounds. The true share with any hit is near 19%. Unless noted, the call rests on the fitted dose curve; in most records, active means well fitted curve in the direction sought with a large enough effect; inconclusive means small, poorly fitted or top-dose-only effect, or another doubt; inactive means no such curve, though single readings can be large; an effect the other way counts as inactive or inconclusive. Unless noted, on the % scale 0 is the no-effect control and ±100 the full control effect.

SMILES	HT1080-NT tox	TDP1 cell noCPT	IL-1B inflam inh	TDP1 cell CPT	HT1080 IDH1KD tx	ELG1 repair inh
COc1ccccc1Nc1nc2ccc(C)cc2n2cnnc12	-2%	18µM*	-12	?	5%	?
CCC(=O)NNc1ccc(Br)cc1	3.7µM*	-28%	-8	-8%	4.1µM*	?
CN(Cc1ccccc1)CC1C2CCC(C2)C1O (centres undefined)	-1%	-6%	-6	-16%	0%	·
CCCCC[n+]1ccn(C2=C([O-])c3ccccc3C(=O)/C2=N\S(=O)(=O)c2ccccc2)c1	?	18µM*	20	15µM*	18µM*	?
Cn1c(-c2csc(-c3ccccc3)n2)n[nH]c1=S	19%	?	-22	?	1%	20%
Cc1ccc2c(c1)cc(CN(Cc1ccc3c(c1)OCO3)C(=O)c1ccccc1)c1nnnn12	17%	21µM*	-26	?	15%	2%
Cn1c2ccccc2c2c(C(=O)N3CCN(c4ccccc4)CC3)cn(C3CCCC3)c(=O)c21	?	8.2µM*	-29	26µM*	-28%	?
COc1cc(C(=O)c2cocc2C(=O)c2ccc3c(c2)OCO3)cc(OC)c1OC	1.3µM*	0.73µM*	50	0.73µM*	1.6µM*	?
NC(=O)CN1CCN(CCN2C(=O)c3cccc4cccc(c34)C2=O)CC1	0%	-26%	0	-24%	-13%	0%
COc1ccc(NC(=O)CN(C)C(=O)CCCNC(=O)c2ccc(Cl)cc2)cc1	5%	5%	2	-1%	1%	?
COc1cc(/C=N/NC(=O)c2cccc3ccccc23)cc(OC)c1OC	-9%	?	78	-7%	0%	16%
O=C(Nc1ccc2c(c1)OCO2)C1Cc2c(-c3ccccc3Oc3ccccc3)ccnc2O1 (centres undefined)	?	?	-22	?	?	·
C=CCOc1ccc2ccccc2c1CNCCCN1CCOCC1	-3%	?	-10	?	4%	1%
Cc1c(CCO)c(=O)[nH]n1S(=O)(=O)c1ccc(F)cc1	-1%	3%	4	-1%	10%	17%
CC1(C(=O)O)CCCN(C(=O)C2(c3ccc(Cl)cc3)CCCC2)C1 (centres undefined)	0%	0%	21	7%	7%	·
COc1ccc(C2CC(=O)N(C)c3ccccc3S2)cc1OC (centres undefined)	-12%	?	-14	21µM*	1%	?
C/C(=N\NC(=O)CSCc1ccc([N+](=O)[O-])cc1)c1ccccc1O	-5%	3.7µM*	24	5.2µM*	-20%	?
CC(C)C1NC2(C(=O)c3ccccc3C2=O)C2C(=O)N(c3ccc(F)cc3)C(=O)C12 (centres undefined)	-4%	26µM*	7	26µM*	-4%	4%
CCCCc1ccc(NC(=O)CC(C)(C)C)cc1	?	?	-76*	-2%	-29%	?
CC1(O)C(c2ccccc2)=Nc2ccccc21 (centres undefined)	-14%	?	30	?	-14%	·
Cc1nc(C(=O)N(C)C)nn1-c1ccc(Cl)cc1Cl	-3%	-7%	1	7%	-5%	21%
Cc1cc(NC(=O)C2CCCC2)n(-c2nc3ccccc3[nH]2)n1	7.9µM*	?	-16	18µM*	4µM*	-7%
O=Cc1ccc(/C=C2/C=Cc3ccccc32)cc1	·	-18%	·	?	·	·
N#C/C(=C1/C(=O)Nc2ccc(Br)cc21)c1ccccn1	11%	?	-62*	?	7%	2%
CC(=O)c1nnn(-c2ccc(C)cc2Cl)c1C	·	-2%	·	-5%	·	·
SMILES	HT1080-NT tox	TDP1 cell noCPT	IL-1B inflam inh	TDP1 cell CPT	HT1080 IDH1KD tx	ELG1 repair inh
O=C(Cn1c(=O)c2ccccc2n(CC(=O)Nc2ccc(F)cc2F)c1=O)NCCc1ccccc1	·	5%	·	-10%	·	·
CCOC(=O)c1ccccc1NC(=O)CN(c1cccc(C)c1C)S(=O)(=O)c1ccccc1	·	5.8µM*	·	7.3µM*	·	·
CC(C)CN1CCCC2(CCN(C(=O)c3cnccn3)CC2)C1	·	0%	·	1%	·	·
CC(=O)c1cccc(NC(=O)c2nc(-c3ccccc3)n(-c3ccccc3C)n2)c1	·	21µM*	·	26µM*	·	·
CCNc1nc(C#N)nc(NCC)n1	·	-18%	·	6%	·	·
CCn1c(=NC(=O)C2COc3ccccc3O2)sc2c(OC)ccc(OC)c21 (centres undefined)	?	15µM*	-22	?	4%	0%
Cc1ccc(Cl)cc1NC(=S)N(CCN(C)C)C(C)c1ccccn1 (centres undefined)	0%	0%	-73*	1%	-1%	-25%
CC(C)(C)OC(=O)N1CCC(c2c(C(=O)NCCN3CCC(Cc4ccccc4)CC3)cnn2-c2ccc(F)cc2)CC1	·	5.2µM*	·	5.2µM*	·	·
Cc1ccc(C(=O)Nc2cccc(C(=O)NCc3ccccc3)c2)cc1	?	-24%	-22	?	?	?
CCCN[C@H]1CCc2nc(N)sc2C1	9%	17µM*!	-4	?	-2%	·
Cc1nc(-c2ccc(NC(=O)c3ccco3)cc2)cs1	?	?	-11	13µM*	?	?
CCC(=O)N1CCc2cc(S(=O)(=O)CCC(=O)N3CCN(c4ccc(Cl)cc4)CC3)ccc21	-15%	4.1µM*	-3	8.2µM*	-24%	?
CCOc1ccccc1CNCc1c(C(=O)O)n(Cc2ccccc2)c2cc(OC)ccc12	·	13µM*	·	?	·	·
COc1ccc(CCNC(=O)c2c(O)c3ccccc3[nH]c2=O)cc1OC	13%	?	25	0%	-2%	14%
CC1CCC(C(=O)NC(C(=O)OCC(=O)c2ccc(Br)cc2)C(C)C)CC1 (centres undefined)	·	21µM*	·	?	·	·
CCN(Cc1ccccc1)c1ccccc1	0%	-22%	-6	-6%	4%	·
